Assay outcomes (PubChem)
G9a inh: inhibitors of human histone lysine methyltransferase G9a; G9a H3K9 monomethylation, AlphaScreen, 2 h; Potency, µM (titrated, usually from 102 µM), for the others: at the top dose activity, negative = inhibition, most hits filed as inhibitors; hit rate 8.8% among 350,000; AID 504332; further: potency means the concentration at half of the fitted maximal effect; on the % scale 0 is the no-effect control and ±100 the full control effect; nearly all actives have a fitted effect of over 75% in size
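Readings reflect AlphaScreen signal from monomethyl-H3K9 antibody detection. HMT at 20 nM; substrate b-H3K9 500 nM; cofactor SAM 20 uM; 2 h RT reaction; compounds tested as titrations in qHTS with 15 min preincubation.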
BAZ2B block: inhibitors of human BAZ2B bromodomain; Q9UIF8; hit rate 4.4% among 360,000; Potency, µM (series often up to 114 µM), for the others: top-dose activity change, negative = inhibition, usual class: inhibitors; AlphaScreen BAZ2B-H3K14Ac peptide displacement; further: potency means the concentration at half of the fitted maximal effect; on the % scale 0 is the no-effect control and ±100 the full control effect; nearly all actives have a fitted effect of over 60% in size
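AlphaScreen displacement: compounds (up to 110uM) incubated 30 min at room temperature with a preformed 50 nM BAZ2B/50 nM biotinylated H3K14Ac peptide complex in PBS pH 7.4 with Tween-20. Donor and acceptor beads at 10 ug/mL final added, 20 min light-protected before reading.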
JMJD2A Tudor inh: JMJD2A Tudor domain (human) inhibition; hit rate 4.4% among 390,000; AlphaScreen JMJD2A-Tudor / H3K4me3 peptide binding; O75164; Potency, µM (series often up to 114 µM), inactives show top-dose activity change, negative = inhibition, hits mostly inhibitors; further: potency means the concentration at half of the fitted maximal effect; on the % scale 0 is the no-effect control and ±100 the full control effect; nearly all actives have a fitted effect of over 50% in size
PLK1 PBD inh: inhibitors of human PLK1 polo-box domain binding | P53350 | Plk1 PBD binding of FITC phosphopeptide, fluorescence polarization | Potency, µM, inactives show max response, negative = inhibition, hits mostly inhibitors | hit rate 2.8% among 360,000 | AID 720504; further: potency means the concentration at half of the fitted maximal effect; series mostly up to about 57 µM; on the % scale 0 is the no-effect control and ±100 the full control effect; nearly all actives have a fitted effect of over 65% in size
Target sequence (P53350 whole entry, looked up, the tested form may be a part): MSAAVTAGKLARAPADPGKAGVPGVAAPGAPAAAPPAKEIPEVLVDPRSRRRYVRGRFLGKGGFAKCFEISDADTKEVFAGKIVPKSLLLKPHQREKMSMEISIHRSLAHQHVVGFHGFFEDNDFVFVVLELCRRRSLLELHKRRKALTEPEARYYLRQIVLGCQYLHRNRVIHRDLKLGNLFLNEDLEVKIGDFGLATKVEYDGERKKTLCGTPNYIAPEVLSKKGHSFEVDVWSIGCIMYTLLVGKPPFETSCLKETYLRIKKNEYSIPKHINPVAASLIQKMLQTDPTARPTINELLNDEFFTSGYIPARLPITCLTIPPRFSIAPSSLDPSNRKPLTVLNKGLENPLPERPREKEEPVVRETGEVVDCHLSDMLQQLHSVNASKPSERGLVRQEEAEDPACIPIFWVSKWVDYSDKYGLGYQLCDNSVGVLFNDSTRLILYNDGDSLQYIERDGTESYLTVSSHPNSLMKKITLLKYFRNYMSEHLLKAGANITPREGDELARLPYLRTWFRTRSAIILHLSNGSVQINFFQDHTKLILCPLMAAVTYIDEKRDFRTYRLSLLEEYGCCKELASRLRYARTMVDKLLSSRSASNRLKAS
HP1b binding inh: blocks HP1-beta chromodomain binding to methylated histone tails; P83916; AlphaScreen HP1-beta / biotin-H3K9me3 peptide binding; Potency, µM (doses to about 114 µM), without a hit: at the top dose activity change, negative = inhibition, actives largely listed as inhibitors; hit rate 0.56% among 390,000; further: potency means the concentration at half of the fitted maximal effect; nearly all actives have a fitted effect of over 70% in size
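HP1-beta protein (50 nM final) preincubated 30 min at room temperature with biotinylated H3(1-18)K9me3 peptide (50 nM) in PBS pH 7.4, 0.01% Tween-20, then compound added for 30 min. AlphaScreen streptavidin donor/nickel chelate acceptor beads (10 ug/mL final), 30 min dark, luminescence read.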
PI5P4Ka inh: inhibitors of human PI5P4K alpha; P48426; PI5P4Kalpha enzyme, ADP-Glo luminescence, 60 min; hits give low values; max response, %; hit rate 1.2% among 330,000; active means max response of -50% or lower; inconclusive means between -30% and -50%; inactive means -30% or higher; further: value at the top dose of about 77 µM; on the % scale 0 is the no-effect control and ±100 the full control effect
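Compounds were pin-transferred onto PI5P4Kalpha and substrate in HEPES pH 7.4 buffer with EGTA, CHAPS and 5% DMSO. ATP (5 microM final) started the reaction, which ran 60 minutes at room temperature before ADP-Glo detection.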
Starred values were filed as active, the others as inactive; ? = inconclusive; . = no result given; [ ] = dose if it differs, or a comment. In the library only some 12% were active in any assay of this set; here they are far more common. Unless noted, the call rests on the fitted dose curve; in most records, active means well fitted curve in the direction sought with a large enough effect; inconclusive means small, poorly fitted or top-dose-only effect, or another doubt; inactive means no such curve, though single readings can be large; an effect the other way counts as inactive or inconclusive.

SMILES | G9a inh | BAZ2B block | JMJD2A Tudor inh | PLK1 PBD inh | HP1b binding inh | PI5P4Ka inh
COc1cc2[nH]c(=S)nc(NCc3ccccc3)c2cc1OC | ? | 0% | -18% | -8% | 40% | 0
Cc1onc(-c2ccccc2)c1C(=O)NC(=S)Nc1sc2c(c1C#N)CCC(C)C2 (centres undefined) | 3.5µM* | ? | -31% | 9.5µM* | -1% | -15
Cc1ccccc1OCC(=O)OCc1cc(=O)n2nc(C3CC3)sc2n1 | 8%[59 µM] | -4% | 5% | . | 39% | .
COc1cc(/C=C2\C=CC(=O)O2)cc(OC)c1 | 2% | -2% | -11% | 12% | 19% | -15
O=C(/C=C/c1ccccc1Cl)c1cccnc1 | 35µM* | -7% | -19% | ? | 22% | 2
O=[N+]([O-])c1ccccc1OCCOCCOc1cccc2cccnc12 | 2µM* | 32µM* | 20µM* | -12% | ? | -9
Cc1cccc(C(=O)NC(=S)Nc2c(C)n(C)n(-c3ccccc3)c2=O)c1 | . | . | -20% | ? | 60% | 1
Cc1ccccc1Nc1nc(N)nc(CSc2nnnn2C)n1 | 4% | 56µM* | ? | -14% | 21% | 3
O=C(c1ccco1)C(O)c1ccco1 (centres undefined) | 50µM* | -13% | -10% | ? | 22% | 8
COc1cccc(C(=O)Nc2nnc(-c3cccs3)s2)c1 | 10µM* | -4% | 3% | -16% | 9% | 0
CC(=O)C1C(=O)CC(c2ccc(Cl)cc2)CC1=O (centres undefined) | 56µM* | -23% | ? | 2% | 9% | 2
CSc1nnc(-c2cccs2)n1C | 3% | 3% | ? | ? | -22% | -30
Cc1cc(NC(=O)CSc2nnc(C3COc4ccccc4O3)n2N)no1 (centres undefined) | ? | -18% | -19%[11.4 µM] | 7.5µM* | -7% | -5
CCOC(=O)c1[nH]c2ccc(OC)cc2c1NC(=O)CCN1CCC(C)CC1 | 4.5µM* | -16% | 5% | 4% | 25% | -7
O=c1c2cn(Cc3ccc(F)cc3)c3ccccc3c-2nn1Cc1ccc(F)cc1 | 32µM* | 4% | -22% | -6% | -11% | 4
CCOc1ccc(N/C=C/C(=O)c2ccc(OC)c(OC)c2)cc1 | 21% | -4% | -13% | 9% | 22% | 2
CC(C)(C)OC(=O)N1CCN(C(=O)c2[nH]cnc2C(=O)NCC(=O)OCc2ccccc2)CC1 | 71µM* | -1% | -19% | -2% | 27% | 1
N[C@@H]1C(O)OC(CO)C(O)C1O (some centres undefined) | -38%[2.33 µM] | . | . | . | . | .
Cn1cccc1C(=O)Nc1ccc(Cl)c(S(=O)(=O)N2CCCCC2)c1 | . | . | ? | -8% | -8% | -21
CC(C)(C)OC(=O)N1CCC(c2c(C(=O)NCCc3ccccc3)cnn2-c2ccc(F)cc2)CC1 | ? | 1%[57.1 µM] | -8% | . | 20% | .
COc1cc(OC)c2c(c1C(CCN1CCCC1)c1ccc(N(C)C)cc1)OC(=O)CC2c1ccc(N(C)C)cc1 (centres undefined) | . | . | 16µM* | . | ? | .
Cc1[nH]n(-c2ccccc2)c(=O)c1/C=N\NC(=O)C1COc2ccccc2O1 (centres undefined) | 8%[59 µM] | 71µM* | ? | -1% | 19% | -9
CN1Cc2sccc2C(c2ccc(O)c(O)c2)C1 (centres undefined) | 8.4µM* | . | . | . | . | .
CCc1ccc(OCCOCC(O)CNC2CCCC2)cc1 (centres undefined) | 7% | 1% | -1% | 1% | 17% | -1
CNc1cc(CSC)nc(SCc2ccc(Cl)c(Cl)c2)n1 | 32µM* | 6% | -4% | -2% | 62% | .
SMILES | G9a inh | BAZ2B block | JMJD2A Tudor inh | PLK1 PBD inh | HP1b binding inh | PI5P4Ka inh
CN(C)C(=O)CSc1nnc2sc3ccccc3n12 | 4% | -6% | 6% | -1% | 21% | -4
CC(C)CCN(CC(=O)NCc1ccc(F)cc1)S(=O)(=O)c1ccccc1F | 18% | 14% | 11% | -4% | 138% | 1
COc1ccc(CCN(C)Cc2c(O)ccc3cc(Br)ccc23)cc1OC | 25µM* | -37% | -25% | ? | 30% | -4
O=C(Nc1ccc2c(c1)[C@H]1C[C@@H](CC(=O)N3CCOCC3)O[C@@H](CO)[C@H]1O2)C1CCOCC1 | . | . | . | -9% | . | -1
CCc1c(C)sc2c1CCN(Cc1ccccc1)C2c1ccccc1 (centres undefined) | 5%[12.7 µM] | -26% | -11% | . | 11% | .
O=c1cc(-c2ccccc2F)[nH]c2cc3c(cc12)OCO3 | -7%[59 µM] | . | . | . | . | .
S=c1[nH]nc(CCc2ccccc2)n1-c1ccccc1 | 1.4µM* | 2% | 11µM* | 2% | 6% | -9
Cc1nnc(NC(=O)c2c(-c3ccccc3)noc2C)s1 | -13%[0.0925 µM] | -33% | 0% | -6% | 34% | -6
O=C(Nc1cccc2ncccc12)c1ccc(F)cc1 | 23%[59 µM] | -1% | 2% | -3% | 23% | 3
CC(Sc1nnc(C2CC2)n1Cc1ccccc1)C(=O)N1CCNC1=O (centres undefined) | 7%[12.7 µM] | -2% | 2% | -5% | 36% | -9
CCOc1ccc(CN(C)C(=O)CNC(=O)C2CCCCC2)cc1OC | 8% | -4% | -1% | -3% | 22% | 0
Cc1cc(OC(C)C(=O)NCCCN2CCOCC2)c2c(C)c(C)c(=O)oc2c1 (centres undefined) | 15% | 1% | -16% | -10% | . | -3
N#Cc1nc(N(c2ccccc2)c2ccccc2)nc(-n2cccc2)n1 | . | . | -23%[57.1 µM] | . | -8%[57 µM] | .
CNC(=S)N/N=C/c1ccc(-c2ccc(C(=O)O)cc2)o1 | . | ? | -4%[11.4 µM] | ? | ? | -62*
CCOc1ccc(N2C(=O)CC(Sc3nccc(C)n3)C2=O)cc1 (centres undefined) | -6%[59 µM] | -2% | -18%[11.4 µM] | 27µM* | -9% | 5
O=C(/C=C/c1ccco1)Nc1cc(Cl)ccc1C(=O)O | 8.9µM* | ? | ? | ? | -6% | ?
COCCCNC(=S)Nc1cccc2ncccc12 | ? | -20% | -7% | 27µM* | -9% | -5
COc1cc(/C=N/N2CCN(c3ccc(Cl)cc3)CC2)cc(OC)c1OC(C)=O | . | 0% | -6% | -4% | 9% | 3
Cc1cccc(C(=O)OCC(=O)N2CC(C)OC(C)C2)c1C (centres undefined) | 24% | -3% | -13% | -4% | 20% | 1
O=C(Nc1ccncc1)c1ccc(Cl)c(S(=O)(=O)N2CCc3ccccc32)c1 | ? | 50µM* | ? | -5% | -17% | -4
O=C(Nc1cccc(Cl)c1)C1CCCN(c2nn3cc(-c4ccc(F)cc4)nc3s2)C1 (centres undefined) | ? | 5% | -19% | . | 1% | .
CCCCCCCCCCCCC/C=C/[C@@H](O)[C@H](CO)NC(=O)CCCCCCCCCCCCCCC | -1%[59 µM] | . | . | . | . | .
O=C1CSC(c2cn(-c3ccccc3)nc2-c2cc3ccccc3o2)N1Cc1ccccc1 (centres undefined) | 11% | ? | -27% | -5% | 11% | 10
